Data taken from PubChem BioAssay (NCI).
Compounds without any hit were thinned out: in the full panel of roughly 83,000, 20% have a hit.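 Assay: single dose, 48 h. Readout: percent growth (0 = no net growth; negative = cell death). Active: <10.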 Unmarked numbers belong to inactive results. Active and inactive are the calls of the source.

Legend:
Assay in all cases: NCI-60 one-dose screen, 48 h (100 = growth as untreated, 0 = no growth, -100 = all killed)
Settings in all cases: 10 µM unless noted
HCT-15 colon = test system: HCT-15 colon
HT29 colon = test system: HT29 colon
SNB-75 CNS = test system: SNB-75 CNS
SNB-19 CNS = test system: SNB-19 CNS
U251 CNS = test system: U251 CNS
PC-3 prostate = test system: PC-3 prostate
SK-MEL-5 melanoma = test system: SK-MEL-5 melanoma
UACC-62 melanoma = test system: UACC-62 melanoma
LOX IMVI melanoma = test system: LOX IMVI melanoma
SK-MEL-28 melanoma = test system: SK-MEL-28 melanoma
SK-MEL-2 melanoma = test system: SK-MEL-2 melanoma
EKVX NSCLC = test system: EKVX NSCLC
SN12C renal = test system: SN12C renal
UO-31 renal = test system: UO-31 renal
TK-10 renal = test system: TK-10 renal
ACHN renal = test system: ACHN renal
CAKI-1 renal = test system: CAKI-1 renal
A498 renal = test system: A498 renal
CCRF-CEM leukemia = test system: CCRF-CEM leukemia
MOLT-4 leukemia = test system: MOLT-4 leukemia

Row | Structure (SMILES) | growth (HCT-15 colon) | growth (HT29 colon) | growth (SNB-75 CNS) | growth (SNB-19 CNS) | growth (U251 CNS) | growth (PC-3 prostate) | growth (SK-MEL-5 melanoma) | growth (UACC-62 melanoma) | growth (LOX IMVI melanoma) | growth (SK-MEL-28 melanoma) | growth (SK-MEL-2 melanoma) | growth (EKVX NSCLC) | growth (SN12C renal) | growth (UO-31 renal) | growth (TK-10 renal) | growth (ACHN renal) | growth (CAKI-1 renal) | growth (A498 renal) | growth (CCRF-CEM leukemia) | growth (MOLT-4 leukemia)
1 | COc1ccc(-c2nc(SCCC(C)C)nc(Nc3ccc(C(=O)O)cc3)c2C#N)cc1 | 60.6% | 84% | 92.2% | 88.8% | 81.5% | 58.4% | 73.9% | 86.8% | 82.6% | 89.7% | 70% | 87.7% | 90.6% | 67% | 86.7% | 83.9% | 92.1% | 62.5% | 73.5% | 78.7%
2 | O=C(O/C(=C/c1ccccc1)C(F)(F)F)c1ccccc1 | 114% | 110% | 92.7% | 110% | 102% | 104% | 102% | 100% | 99.1% | 116% | 103% | 103% | 99.3% | 102% | 103% | 110% | 99% | 88.7% | 106% | 7.51% (active)
3 | Cc1cc(-c2ccccc2)on1 | 101% | 106% | 99.2% | 104% | 108% | 97.7% | 109% | 110% | 99.4% | 109% | 107% | 103% | 103% | 82.5% | 110% | 103% | 98.2% | 126% | 97.8% | 92.4%
4 | CC(C)CCSc1nc(-c2ccc(F)cc2)c(C#N)c(N2CCN(C)CC2)n1 | 83.6% | 82.2% | 73% | 91.7% | 77.6% | 65% | 90.4% | 87.2% | 77.6% | 96.5% | 77.4% | 87.8% | 88.8% | 51.3% | 88.2% | 76.5% | 60.8% | 69.7% | 78.9% | 72.5%
5 | Nc1ccc(C2=NNC(=O)Cc3cc4c(cc32)OCCO4)cc1Cl | 28.9% | 9.09% (active) | -1.14% (active) | 57.5% | 39.1% | 53% | 29.8% | 38% | 39% | 56.4% | 36.8% | 63.9% | 61.1% | 61.2% | 72.3% | 53.3% | 48.4% | 56.3% | 42.5% | 34.8%
6 | Clc1ccc(C2=NN[C@H](c3cn(-c4ccccc4)nc3-c3ccccc3)C2)cc1 | 70.5% | 69.5% | 41% | 76.9% | 49.3% | 36.7% | 80.8% | 76.5% | 49.7% | 39% | 91.4% | 35.3% | 51.2% | 105% | 99.2% | 53.1% | 19.6% | 91% | 78.3% | 77.9%
7 | COc1ccc(Oc2nc(Nc3ccc(N4CCOCC4)cc3)ncc2NC(=O)Nc2cccc(OC)c2)cc1 | 84% | 54.2% | 80.1% | 72% | 48.8% | 48.4% | 22.5% | 46.8% | 76.7% | 61.4% | 39.2% | 84.6% | 50.7% | 75.8% | 75.9% | 68% | 62.2% | 66.3% | 68.1% | 40.4%
8 | O=C(Nc1ccc([N+](=O)[O-])cc1)c1cc2ccccc2cc1O | 0.0174% (active) | 24.4% | -6.38% (active) | 23.7% | 2.66% (active) | -11.2% (active) | -86.8% (active) | -28.8% (active) | -1.01% (active) | 7.4% (active) | -66.7% (active) | 2.38% (active) | 1.45% (active) | -7.29% (active) | -19.5% (active) | -6.44% (active) | -13.7% (active) | -42.5% (active) | 1.14% (active) | -7.97% (active)
9 | ClC1(Cl)C2CCCCCCC21 (stereo not given) | 107% | 97.5% | 97.2% | 99.6% | 109% | 98.7% | 110% | 103% | 108% | 107% | 93% | 107% | 108% | 93.4% | 92.1% | 110% | 98.3% | 79.3% | 109% | 109%
10 | CCCCCCCCOC(=O)C(C)OC(=O)OCCOCCOC(=O)OC(C)C(=O)OCCCCCCCC (stereo not given) | 111% | 115% | 102% | 104% | 106% | 87.7% | 107% | 94.2% | 101% | 106% | 110% | 94% | 99.3% | 87.5% | 115% | 98.8% | 95.8% | 119% | 102% | 108%
11 | O=[N+]([O-])c1ccc(SSc2ccc([N+](=O)[O-])cc2Cl)c(Cl)c1 | 105% | 98.2% | 84% | 99.5% | 89.6% | 93.2% | 95.5% | 79.7% | 77.3% | 109% | 104% | 87.9% | 93.4% | 64.7% | 105% | 97.7% | 87.7% | 22.7% | 98.9% | 78.1%
12 | O=c1oc2ccccc2cc1-c1cc(-c2ccc(-c3cc(-c4cc5ccccc5oc4=O)nc(-c4cc5ccccc5oc4=O)c3)cc2)cc(-c2cc3ccccc3oc2=O)n1 | 103% | 108% | 97.5% | 96.9% | 99.6% | 101% | 101% | 99.1% | 102% | 108% | 106% | 96% | 102% | 88.3% | 129% | 100% | 105% | 98.1% | 92.9% | 86.8%
13 | COc1ccc(C(=O)OC2C(OC3C(O)COC(O[C@H]4C[C@H]5[C@@H]6CC=C7C[C@@H](O)CC[C@]7(C)[C@H]6CC[C@]5(C)[C@H]4[C@H](C)C(=O)CCC(C)C)C3OC(=O)C(C)C)OCC(O)C2O)cc1 (stereo not given in full) | -8.16% (active) | 12.1% | 21.4% | 27.8% | 2.54% (active) | 2.36% (active) | -36.3% (active) | -35.6% (active) | -17.5% (active) | -49.6% (active) | -37.2% (active) | 30.2% | 57.3% | -15.2% (active) | 8.54% (active) | 36.6% | 3.21% (active) | -61.2% (active) | -21.8% (active) | -34.8% (active)
14 | CCOC(=O)C1C(=O)C=C(c2cc(OC)c(OC)c(OC)c2)CC1c1sc(N(C)Cc2ccccc2)nc1Cl (stereo not given) | 92.1% | 90.7% | 79.6% | 77.5% | 87.8% | 64% | 72.7% | 64.7% | 94% | 115% | 71.9% | 63.3% | 80.6% | 53% | 87.4% | 86.8% | 46.8% | 86.1% | 82% | 58.7%
15 | COc1ccc([C@H]2c3[nH]c4ccccc4c3C[C@H]3C(=O)N(CCCCCCC(=O)NO)CC(=O)N23)cc1 | 81% | 35% | -0.662% (active) | 48.5% | 30.4% | 11.9% | 12.4% | 9.81% (active) | 13.1% | 4.8% (active) | 31.4% | 66.8% | 46.5% | 43.8% | 43.5% | 22.1% | 43.9% | -4.1% (active) | 13.3% | 12.1%
